Results filed as inconclusive are left out. Activity calls are given as the source filed them. Unless noted, calls come from the whole dose curve; as a rule, active = well fitted curve in the direction sought with a large enough effect; inconclusive = small, poorly fitted or top-dose-only effect, or another doubt; inactive = no such curve, though single readings can be large; an effect the other way counts as inactive or inconclusive.

Assay [1] deals with ATP-dependent DNA helicase Q1 (Homo sapiens) (UniProt P46063). Kind of assay: qHTS Validation Assay for Inhibitors of RecQ-Like Dna Helicase 1 (RECQ1) (AID 2353). In a few lines:
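RECQ1T1 50 nM; forked duplex (20 bp + 30-nt ss tails) 200 nM, ATP 2 mM final; pH 8.0, 2 mM MgCl2, 2.5 ug/ml poly(dI-dC); 15 min compound preincubation; discontinuous kinetic read over 2 h at RT.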
For orientation: In qHTS, concentration-response curves come from the screen itself.

The target of assay [2] is RecQ-like DNA helicase BLM (Homo sapiens) (UniProt P54132). Nature of the assay: qHTS Validation Assay for Inhibitors of Bloom's syndrome helicase (BLM) (AID 2364). The gist of the method: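 50 nM BLM preincubated 15 min at room temperature with compound in pH 8.0 Tris buffer containing 2.5 ug/ml poly(dI-dC); started with 200 nM TAMRA/BHQ-2 forked duplex and 2 mM ATP (final). Unwinding read as TAMRA fluorescence increase, two reads 2 h apart.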

The nature of assay [3]: Cytometric Cell-Based qHTS for Inhibitors of the mTORC1 Signaling Pathway in MEF (Tsc2-/-, p53-/-) Cells (AID 2660).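 Note: Tsc2 and p53 null MEFs carrying empty vector with compound for 24 h; percent of cells above a phospho-rpS6 to PI ratio cutoff in each well; series mostly up to about 38 µM.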 In a few lines:
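Immunofluorescence qHTS of rpS6 Ser235/236 phosphorylation: MEFs (Tsc2-/-, p53-/-) treated 24 h, 37 C, in DMEM + 10% FBS. Alexa-488 signal normalized to PI count, referenced to rapamycin (7.5 nM) and DMSO; PI cell number recorded for viability.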

Assay [4] in a line: High Content Imaging Cell-Based qHTS for Inhibitors of the mTORC1 Signaling Pathway in MEF (Tsc2-/-, p53-/-) Cells (AID 2666).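 Note: percent of cells scored positive for phospho-rpS6 Ser235/236 immunostaining by imaging.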 In a few lines:
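MEF Tsc2-/- p53-/- (empty vector), DMEM/10% FBS; cpd 24 h 37 °C; PFA fix, Alexa-488 p-rpS6 S235/236 Ab, Hoechst; imaged; rapamycin-defined inhibition; % positive cells/well.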

Assay [5] can be described thus: Cytometry Cell-Based qHTS for Inhibitors of the mTORC1 Signaling Pathway in MEF cells (AID 2668). Note: potency is the fitted concentration of half-maximal effect. In a few lines:
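Read-out: phospho-rpS6 Ser235/236 immunofluorescence normalized to propidium iodide intensity, scored as % active cells against a rapamycin (7.5 nM) threshold. Cells: Tsc2-/-, p53-/- MEFs stably expressing WT Tsc2, compound-treated 24 hrs at 37 degree Celsius.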

Assay [6] can be described thus: Validation screen for small molecules that induce DNA re-replication in MCF 10A normal breast cells (AID 463097). Note: nearly all actives have a fitted effect of over 60% in size. In a few lines:
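250 MCF 10A cells/well; compound pin-transferred; 48 hr, 37 C, 5% CO2; Hoechst 40 min; imaged 405/500-530 nm. Hits = more high-intensity nuclei.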

Assay [7] addresses Ubiquitin carboxyl-terminal hydrolase 2 (Homo sapiens) (UniProt O75604). Kind of assay: qHTS Validation Assay for Inhibitors of Ubiquitin-specific Protease USP2a Using CHOP2 as the Reporter (AID 463106). The gist of the method: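 Fluorescence read-out at Ex 485nm/Em 531nm after 60min RT, following addition of 25nM Ub-CHOP2 plus 25nM reporter substrate to USP2 core (10nM) pretreated 30min with compound. Data normalized to NEM full inhibition; concentration-response curves fitted.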

For assay [8], the target named is DNA polymerase III PolC-type (Bacillus subtilis (strain 168)) (UniProt P13267). Kind of assay: qHTS Validation Assay for the Inhibitors of DNA Replication in Gram-Positive Bacteria (AID 485295).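 Note: reconstituted holoenzyme with PolC plus beta clamp SSB and primase; PicoGreen fluorescence of double-stranded DNA made on primed circular M13 template; series mostly up to about 57 µM.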 The gist of the method: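 PicoGreen fluorescence (ex 480–485/em 535–540 nm) reports dsDNA synthesized on ssM13Gori template with dNTPs/NTPs. Enzyme: holoenzyme rebuilt from purified PolC, beta subunit, SSB and primase. Compound preincubated before substrate addition; RT throughout.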

Assay [9] addresses Tumor susceptibility gene 101 protein (Homo sapiens) (UniProt Q99816). Nature of the assay: qHTS Validation Assay for Iinhibitors of HIV-1 Budding by Blocking the Interaction of PTAP/TSG101 (AID 485342; calls by dose curve). The gist of the method:
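FP read-out: FITC-PTAP peptide, 50 nM final, binding Tsg101 binding domain, 10 uM final; 20 min r.t.; 10 mM HEPES pH 7.5, 0.15 M NaCl, 0.01% Tween 20, 3 mM EDTA, 0.1 mM TCEP.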

A short description of assay [10]: qHTS Validation Assay to Find Inhibitors of Chronic Active B-Cell Receptor Signaling (AID 485345; active = well fitted curve in the direction sought with a large enough effect in the main read-out, with a control signal flat, not every such curve was filed as active). In a few lines:
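TMD8 ABC-DLBCL cells stably carrying doxycycline-inducible IkappaBalpha–green luciferase fusion plus unfused red luciferase; compounds 46 uM to 3 nM, 4 h at 37C with doxycycline. Corrected green/red luminescence ratio normalized to 10 uM MG-132 and basal cell wells; curves fitted.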

Assay [11] has as its target Beta-2 adrenergic receptor (Homo sapiens) (UniProt P07550). Kind of assay: qHTS validation assay of beta-arrestin-biased ligands of beta2-adrenergic receptor (AID 485366). The gist of the method:
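Agonism was measured as beta-arrestin recruitment to recombinant beta2-AR, releasing tTA to drive luciferase. Cells were exposed for 18 hr at 37 degrees C to a series up to 46 microM. %Activity from corrected luminescence gave concentration-response curves.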

Assay [12] in a line: Quantitative high throughput screen for delayed death inhibitors of the malarial parasite plastid, 96 hour incubation (AID 488745). Note: nearly all actives have a fitted effect of over 70% in size. Note: potency is the fitted concentration of half-maximal effect. The gist of the method: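 Decreased firefly luciferase luminescence indicates inhibited growth of reporter-integrated P. falciparum after two generations (96 h, 37 C, 5% CO2). Infected erythrocytes at 0.1% parasitemia, 2% hematocrit, in Albumax-supplemented RPMI 1640.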

Assay [13] can be described thus: Quantitative high throughput screen for delayed death inhibitors of the malarial parasite plastid, 48 hour incubation (AID 488752). Note: nearly all actives have a fitted effect of over 65% in size. Note: potency is the fitted concentration of half-maximal effect. The gist of the method:
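One-generation (48 h) growth assay: a decrease in luciferase signal from an integrated reporter in P. falciparum-infected red cells (0.1% parasitemia, 2% hematocrit) after compound exposure at 37 C indicates parasite inhibition.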

Assay [14] deals with Thioredoxin reductase 1, cytoplasmic (Rattus norvegicus) (UniProt O89049). Kind of assay: qHTS Assay for Substrates of Mammalian Selenoprotein Thioredoxin Reductase 1 (TrxR1) (AID 488772).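 Note: series mostly up to about 57 µM; a drop in NADPH fluorescence below the no-compound background marks a TrxR1 substrate.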 The gist of the method:
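In this dual-purpose format, potential substrates are identified from the first fluorescence read after selenite addition, not from the 8-minute delta. Rat enzyme is preincubated with NADPH and then with compound at ~22 deg C.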

Assay [15] has the same target. Nature of the assay: qHTS Assay for Inhibitors of Mammalian Selenoprotein Thioredoxin Reductase 1 (TrxR1) (AID 488773).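 Note: drop in NADPH fluorescence over an 8 min run after selenite addition; series mostly up to about 57 µM; nearly all actives have a fitted effect of over 40% in size.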 As to conditions: Potency: inhibition. In a few lines: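 Inhibition is scored from the loss of NADPH fluorescence between first and last reads of an 8-min kinetic run. Selenite (400 uM) was the substrate, added after 15 min compound preincubation at room temperature.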

Assay [16] can be described thus: High Content Imaging Cell-Based qHTS for Inhibitors of the mTORC1 Signaling Pathway in MEF Cells (AID 2667). Note: potency is the fitted concentration of half-maximal effect. In a few lines: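 Read-out is the share of phospho-rpS6-positive cells per well, from Hoechst-normalized Alexa-488 Ser235/236 staining imaged on IN Cell. Cells: WT Tsc2-expressing Tsc2-/-, p53-/- MEFs exposed to compound for 24 hrs.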
For assay [17], the target named is ATP-dependent 6-phosphofructokinase (Trypanosoma brucei brucei) (UniProt O15648). Nature of the assay: qHTS Validation Assay to Find Inhibitors of T. brucei phosphofructokinase (AID 485368). Particulars: outcome: dose series up to 57.5 µM. In a few lines:
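ADP-Glo luminescence, two-step: residual ATP depleted, then ADP converted to ATP for luciferase. Enzyme 1.25 nM, F6P 0.5 mM, ATP 0.1 mM, pH 8.0 TEA buffer, 45 min RT. Curves fitted and classed by quality and efficacy.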

Assay [18] concerns the target Flap endonuclease 1 (Homo sapiens) (UniProt P39748). Kind of assay: qHTS Validation Assay for the Inhibitors of Human Flap endonuclease 1 (FEN1) (AID 488816). The gist of the method:
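Enzyme reagent 10 nM; cpds pinned; 15 min RT preinc.; substrate 50 nM final; reads t=0 and 15 min; no-enzyme buffer wells as neg. control; normalized data, 4-parameter Hill fit.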

The target of assay [19] is M-phase phosphoprotein 8 (Homo sapiens) (UniProt Q99549). Nature of the assay: qHTS Validation Assay for Inhibitors for MPP8 Chromodomain Interactions with Methylated Histone Tails (AID 488949).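 Note: AlphaScreen signal from MPP8 chromodomain bound to biotinylated H3K9me3 peptide; top concentration of the series differs between compounds; nearly all actives have a fitted effect of over 55% in size.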 The gist of the method: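 AlphaScreen read-out: streptavidin donor and nickel chelate acceptor beads (final 10 ug/mL), 30 min in the dark at RT. Complex of 50 nM MPP8 and 50 nM b-H3(1-18)K9me3 peptide had been exposed to compounds for 30 min beforehand.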

Chain of Flap endonuclease 1 (Homo sapiens) (P39748 whole entry, looked up): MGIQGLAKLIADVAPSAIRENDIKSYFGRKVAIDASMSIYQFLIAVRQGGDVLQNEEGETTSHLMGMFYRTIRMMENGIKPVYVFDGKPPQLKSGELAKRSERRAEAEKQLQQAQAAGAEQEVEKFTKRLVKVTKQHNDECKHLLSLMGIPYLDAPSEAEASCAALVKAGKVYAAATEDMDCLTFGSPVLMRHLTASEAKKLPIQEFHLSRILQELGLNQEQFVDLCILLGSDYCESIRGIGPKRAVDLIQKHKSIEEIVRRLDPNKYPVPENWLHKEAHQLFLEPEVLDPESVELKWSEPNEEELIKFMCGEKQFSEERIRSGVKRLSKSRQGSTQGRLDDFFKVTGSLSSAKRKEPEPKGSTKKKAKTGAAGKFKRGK
Chain of Beta-2 adrenergic receptor (Homo sapiens) (P07550 whole entry, looked up): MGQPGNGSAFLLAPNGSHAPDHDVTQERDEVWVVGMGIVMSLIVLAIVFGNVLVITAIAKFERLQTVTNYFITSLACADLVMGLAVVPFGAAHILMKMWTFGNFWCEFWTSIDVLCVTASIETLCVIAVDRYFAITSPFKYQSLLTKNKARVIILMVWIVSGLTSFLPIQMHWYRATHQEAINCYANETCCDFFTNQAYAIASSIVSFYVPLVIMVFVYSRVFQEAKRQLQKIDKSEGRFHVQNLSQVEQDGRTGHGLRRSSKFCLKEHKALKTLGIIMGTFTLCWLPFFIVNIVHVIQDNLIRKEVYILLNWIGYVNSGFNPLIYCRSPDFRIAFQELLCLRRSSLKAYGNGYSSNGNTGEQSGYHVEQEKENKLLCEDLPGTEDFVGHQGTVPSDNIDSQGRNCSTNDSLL
Chain of Tumor susceptibility gene 101 protein (Homo sapiens) (Q99816 whole entry, looked up, the tested form may be a part): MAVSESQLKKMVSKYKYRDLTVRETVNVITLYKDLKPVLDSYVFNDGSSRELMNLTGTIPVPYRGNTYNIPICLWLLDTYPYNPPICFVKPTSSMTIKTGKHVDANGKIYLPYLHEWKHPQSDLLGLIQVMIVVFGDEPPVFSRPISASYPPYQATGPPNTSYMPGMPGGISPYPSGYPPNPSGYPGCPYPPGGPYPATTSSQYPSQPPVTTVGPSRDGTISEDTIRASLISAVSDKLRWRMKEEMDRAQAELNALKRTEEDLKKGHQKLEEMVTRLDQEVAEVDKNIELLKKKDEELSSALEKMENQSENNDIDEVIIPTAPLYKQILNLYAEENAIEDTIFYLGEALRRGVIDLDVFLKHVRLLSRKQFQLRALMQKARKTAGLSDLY
Chain of RecQ-like DNA helicase BLM (Homo sapiens) (P54132 whole entry, looked up): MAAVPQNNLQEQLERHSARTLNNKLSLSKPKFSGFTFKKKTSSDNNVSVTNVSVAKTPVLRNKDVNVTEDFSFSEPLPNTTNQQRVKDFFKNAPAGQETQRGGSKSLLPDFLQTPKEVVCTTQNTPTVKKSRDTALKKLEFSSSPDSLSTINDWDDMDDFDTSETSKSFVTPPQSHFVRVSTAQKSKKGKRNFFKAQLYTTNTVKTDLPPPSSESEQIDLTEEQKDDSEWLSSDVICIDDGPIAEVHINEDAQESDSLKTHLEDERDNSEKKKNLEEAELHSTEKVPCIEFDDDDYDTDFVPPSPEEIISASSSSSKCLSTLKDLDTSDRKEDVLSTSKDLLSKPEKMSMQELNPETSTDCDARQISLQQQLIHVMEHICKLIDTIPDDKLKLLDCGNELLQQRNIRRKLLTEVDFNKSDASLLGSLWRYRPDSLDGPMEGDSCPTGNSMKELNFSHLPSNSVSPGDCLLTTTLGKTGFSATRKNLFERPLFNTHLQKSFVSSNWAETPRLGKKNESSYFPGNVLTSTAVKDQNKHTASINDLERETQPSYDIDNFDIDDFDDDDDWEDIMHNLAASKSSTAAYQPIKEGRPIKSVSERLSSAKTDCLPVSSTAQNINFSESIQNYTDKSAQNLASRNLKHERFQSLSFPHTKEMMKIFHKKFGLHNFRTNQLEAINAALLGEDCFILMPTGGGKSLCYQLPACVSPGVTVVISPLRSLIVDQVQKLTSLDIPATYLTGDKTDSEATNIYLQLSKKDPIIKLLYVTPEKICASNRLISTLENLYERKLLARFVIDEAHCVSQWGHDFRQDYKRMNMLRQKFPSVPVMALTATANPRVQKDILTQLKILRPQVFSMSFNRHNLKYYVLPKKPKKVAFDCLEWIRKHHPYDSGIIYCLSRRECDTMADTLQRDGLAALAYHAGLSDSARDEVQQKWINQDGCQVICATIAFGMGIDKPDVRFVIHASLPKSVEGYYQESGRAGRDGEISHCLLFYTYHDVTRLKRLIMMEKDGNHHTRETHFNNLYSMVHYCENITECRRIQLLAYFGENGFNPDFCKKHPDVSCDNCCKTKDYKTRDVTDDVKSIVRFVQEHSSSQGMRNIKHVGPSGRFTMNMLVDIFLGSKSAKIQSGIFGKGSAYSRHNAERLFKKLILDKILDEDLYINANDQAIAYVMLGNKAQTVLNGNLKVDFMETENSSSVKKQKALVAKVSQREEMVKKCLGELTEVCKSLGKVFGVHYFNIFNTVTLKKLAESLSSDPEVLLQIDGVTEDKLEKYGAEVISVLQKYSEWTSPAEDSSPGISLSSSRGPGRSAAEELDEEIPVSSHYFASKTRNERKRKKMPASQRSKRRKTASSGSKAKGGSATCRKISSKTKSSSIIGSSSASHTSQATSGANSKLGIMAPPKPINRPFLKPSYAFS
Chain of DNA polymerase III PolC-type (Bacillus subtilis (strain 168)) (P13267 whole entry, looked up): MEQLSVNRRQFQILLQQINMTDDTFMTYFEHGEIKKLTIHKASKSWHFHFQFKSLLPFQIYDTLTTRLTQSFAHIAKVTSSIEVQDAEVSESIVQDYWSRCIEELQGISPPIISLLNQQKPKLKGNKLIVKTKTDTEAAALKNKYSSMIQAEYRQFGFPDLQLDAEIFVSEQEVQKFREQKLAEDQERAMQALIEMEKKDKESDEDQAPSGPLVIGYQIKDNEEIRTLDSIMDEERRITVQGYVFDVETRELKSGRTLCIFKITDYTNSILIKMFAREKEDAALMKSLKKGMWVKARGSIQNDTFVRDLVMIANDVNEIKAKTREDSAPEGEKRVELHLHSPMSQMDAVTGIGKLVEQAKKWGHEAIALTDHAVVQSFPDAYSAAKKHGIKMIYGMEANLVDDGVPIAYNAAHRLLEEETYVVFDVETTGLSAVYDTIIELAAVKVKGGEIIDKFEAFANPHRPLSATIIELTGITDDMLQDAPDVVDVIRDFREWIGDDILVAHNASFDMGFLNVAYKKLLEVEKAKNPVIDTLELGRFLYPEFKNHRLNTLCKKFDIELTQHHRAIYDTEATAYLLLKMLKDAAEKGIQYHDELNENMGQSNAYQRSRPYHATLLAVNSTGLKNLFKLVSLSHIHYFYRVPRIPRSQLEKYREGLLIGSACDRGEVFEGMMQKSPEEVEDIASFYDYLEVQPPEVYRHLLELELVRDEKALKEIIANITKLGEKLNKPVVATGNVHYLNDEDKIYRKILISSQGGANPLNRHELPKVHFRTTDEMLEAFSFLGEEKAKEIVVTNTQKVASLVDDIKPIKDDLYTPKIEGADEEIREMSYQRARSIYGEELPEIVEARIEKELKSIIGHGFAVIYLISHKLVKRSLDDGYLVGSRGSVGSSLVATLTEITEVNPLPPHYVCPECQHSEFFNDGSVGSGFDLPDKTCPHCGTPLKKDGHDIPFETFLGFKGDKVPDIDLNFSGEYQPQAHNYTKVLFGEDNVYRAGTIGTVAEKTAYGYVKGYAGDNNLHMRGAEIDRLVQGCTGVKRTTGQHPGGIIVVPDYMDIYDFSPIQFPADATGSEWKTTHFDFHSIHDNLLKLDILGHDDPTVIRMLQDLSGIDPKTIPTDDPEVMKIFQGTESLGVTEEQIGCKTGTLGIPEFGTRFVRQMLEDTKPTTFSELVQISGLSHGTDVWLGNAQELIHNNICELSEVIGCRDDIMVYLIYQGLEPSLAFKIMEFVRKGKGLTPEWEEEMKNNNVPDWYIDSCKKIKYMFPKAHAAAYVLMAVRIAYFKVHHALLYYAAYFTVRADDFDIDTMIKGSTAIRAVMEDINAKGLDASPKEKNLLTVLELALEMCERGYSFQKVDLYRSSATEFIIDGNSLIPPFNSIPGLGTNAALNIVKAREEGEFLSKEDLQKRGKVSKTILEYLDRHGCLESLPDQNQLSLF
Chain of ATP-dependent DNA helicase Q1 (Homo sapiens) (P46063 whole entry, looked up): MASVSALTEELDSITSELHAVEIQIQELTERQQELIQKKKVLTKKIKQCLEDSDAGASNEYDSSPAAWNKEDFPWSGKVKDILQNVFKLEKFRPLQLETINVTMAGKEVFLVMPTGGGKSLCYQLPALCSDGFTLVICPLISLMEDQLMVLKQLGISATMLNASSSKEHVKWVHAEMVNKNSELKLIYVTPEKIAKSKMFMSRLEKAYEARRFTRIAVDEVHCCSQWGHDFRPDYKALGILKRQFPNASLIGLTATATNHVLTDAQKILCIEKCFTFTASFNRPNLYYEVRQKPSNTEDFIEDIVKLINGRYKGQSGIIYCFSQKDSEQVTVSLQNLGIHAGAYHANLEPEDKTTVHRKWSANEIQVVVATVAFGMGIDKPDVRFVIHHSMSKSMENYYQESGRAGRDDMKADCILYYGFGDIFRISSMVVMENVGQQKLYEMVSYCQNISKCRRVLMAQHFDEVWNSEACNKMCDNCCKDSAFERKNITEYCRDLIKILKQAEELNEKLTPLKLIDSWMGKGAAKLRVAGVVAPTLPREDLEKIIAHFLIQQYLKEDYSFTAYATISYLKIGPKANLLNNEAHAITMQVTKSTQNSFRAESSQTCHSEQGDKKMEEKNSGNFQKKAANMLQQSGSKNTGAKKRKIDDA

`O=C(CCCN1CCC(O)(c2cccc(C(F)(F)F)c2)CC1)c1ccc(F)cc1`: the Potency result in assay [1], in assay [2], in assay [4], in [6], in [8] and in assay [10] was “inactive” in each case. Moreover, in assay [15], the Potency result was “inactive”. Also, the compound was called inactive in [3], in assay [7], in [9], in assay [11] and in assay [14]. Also, the results for the Potency in assay [5], in assay [12] and in [13] were 13.1 µM (active), 9.28 µM (active) and 13.1 µM (active), respectively.
On to `C[C@]12CC[C@@H]3c4ccc(O)cc4C[C@@H](CCCCCCCCCS(=O)CCCC(F)(F)C(F)(F)F)[C@H]3[C@@H]1CC[C@@H]2O` (some centres undefined), for which the compound was classed as inactive in [3], in assay [7], in assay [9], in assay [11] and in assay [17]. The Potency result in [4], in [16], in assay [5], in assay [15], in assay [18] and in assay [19] was “inactive” throughout.
As for `Brc1c(NC2=NCCN2)ccc2nccnc12`, the Potency entry in [1], in [4], in assay [16], in assay [5], in assay [6] and in assay [12] was “inactive” in each case. Moreover, in assay [19], the Potency result is “inactive”. In addition, the compound was called inactive in assay [3], in [7], in assay [9] and in assay [11].
For `CCn1cc(C(=O)O)c(=O)c2cc3c(cc21)OCO3`, the Potency entry in assay [1], in assay [2], in assay [4], in [16], in [5] and in [6] was “inactive” each time. Further, the Potency entry in assay [8], in [10], in assay [12], in [15] and in assay [18] was “inactive” in each case. In addition, the result in assay [3], in assay [7], in assay [9] and in assay [11] was inactive.
As to `COCC(=O)O[C@]1(CCN(C)CCCc2nc3ccccc3[nH]2)CCc2cc(F)ccc2[C@@H]1C(C)C`, the Potency result in [1], in [2], in [8], in assay [15], in assay [18] and in assay [19] was “inactive” throughout. Besides, the Potency in [16] is 10.4 µM (active). The result in assay [7], in assay [9], in [11] and in assay [14] was inactive.
Turning to `COc1ccc([C@@H]2Sc3ccccc3N(CCN(C)C)C(=O)[C@@H]2OC(C)=O)cc1`, the call in assay [3], in assay [7], in [9], in assay [11] and in assay [17] was inactive. Besides, the Potency result in [4], in assay [16], in assay [5], in assay [6], in assay [8] and in [10] was “inactive” in each case. Moreover, the Potency entry in [12], in [13] and in assay [19] was “inactive” each time.
Regarding `COc1cc2c(cc1OC)-c1cc(=Nc3c(C)cc(C)cc3C)n(C)c(=O)n1CC2`, the result in assay [3], in [7], in [9] and in [17] was inactive. Also, the Potency result in assay [4], in assay [16], in assay [5], in assay [8], in assay [15] and in assay [18] was “inactive” each time. For the same compound, the Potency was 3.7 µM (active) in [12] and 2.62 µM (active) in assay [13].

The values are drawn from PubChem BioAssay (NCATS).
